GPR151 activ: activators of human GPR151, primary screen, cell-based, PathHunter beta-arrestin, luminescence. G-protein coupled receptor 151 (Homo sapiens), Q8TDV0. PathHunter beta-arrestin GPR151 cells. activation, % at 11.2 µM. 1% of 650,000 active; in the data active = activation above about 4.9%;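 note: 0% = median of compound wells and 100% = cells with positive control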
TEAD-YAP block: TEAD-YAP interaction inhibition, primary screen, TEAD-YAP interaction inhibitor project, luminescence, HEK-TIYL cells; TEAD-Gal4/YAP UAS-luciferase luminescence; inhibition, % at 9.12 µM; 1.4% of 640,000 active; in the data active = inhibition above about 32%;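 note: 0% = median of test compound wells and 100% = reference inhibitor wells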
MITF inh: MITF inhibitors, primary screen, biochemical, AlphaScreen, human; 0.91% of 650,000 active; AID 1259374, 2018; AlphaScreen MITF homodimerization, bead proximity signal; inhibition, % at 2.6 µM; in the data active = inhibition above about 50%;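 note: 0% = vehicle wells with protein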
FBW7 act: FBW7 E3 ligase activators, primary screen, biochemical, AlphaScreen, human; normalized activity (activation), % at 26.1 µM; AlphaScreen FBW7–phospho-cyclin E peptide binding, activator screen; F-box/WD repeat-containing protein 7 (Homo sapiens), Q969H0; AID 1259310, 2017; 0.13% of 650,000 active; in the data active = normalized activity above about 1.9%;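 note: purified mutant Fbw7 with reduced substrate affinity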
MITF inh conf: MITF inhibitors, retest of hits, confirmation, biochemical, AlphaScreen, triplicate. shares compounds with MITF inh. AlphaScreen MITF homodimerization, biotin/His-MITF beads. inhibition, % at 2.6 µM. 16% of 4,700 active. AID 1259372, 2018;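 active = inhibition above a cutoff derived from the DMSO control wells, cut at about 28% in these data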;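 note: 0% = MITF dimer wells with DMSO only; inhibitors lower the bead chemiluminescence by keeping MITF from dimerizing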
AlphaScreen DR: AlphaScreen optical interference compounds, dose response, counter-screen, biochemical, HTS; AID 1259373, 2018; shares compounds with MITF inh; 6% of 480 active; IC50, µM; AlphaScreen optical interference counterscreen, cell-free; call rule not given here
AlphaScreen intf2: AlphaScreen optical interference compounds, counter-screen for MITF inhibitor project, biochemical, triplicate; shares compounds with MITF inh; LysRS AlphaScreen counterscreen, signal interference; inhibition, % at 2.6 µM; 7.6% of 4,700 active; AID 1259376, 2018;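 active = inhibition above a cutoff derived from the DMSO control wells, cut at about 30% in these data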
The depositor's hits bear a star; · = no result shown; ! = repeats disagree. The list is not random: actives were taken first. Their share in the collection is about 3.4%.

SMILES	GPR151 activ	TEAD-YAP block	MITF inh	FBW7 act	MITF inh conf	AlphaScreen intf2	others
COC(F)(C(=O)Oc1cc([N+](=O)[O-])cc2cccnc12)C(F)(F)F (stereo not drawn)	0	43*	95*	-1	99*	101*
O=[N+]([O-])c1ccccc1CN1CCN(C/C=C/c2ccccc2)CC1	1	11	58*	0	8	25
COC(=O)N/N=C/c1ccc(OC)c(OC)c1	0	-6	21	0	·	·
CCCc1nnc(NC(=O)NCN2C(=O)C3C4C=CC(C4)C3C2=O)s1 (stereo not drawn)	2	6	-7	0	·	·
COc1cc(C(=O)Nc2cnc(NC(=O)c3ccco3)cc2C)cc(OC)c1OC	1	-12	-6	0	·	·
COc1ccc(NC(=O)CSc2ncccc2-c2nc3ccccc3[nH]2)c(OC)c1	-1	10	12	0	·	·
CCCc1nnc(NC(=O)CN2C(=O)C3C4C=CC(C4)C3C2=O)s1 (stereo not drawn)	2	-8	58*	0	-6	-10
CCN1CCN(CCCOc2cccc(C)c2C)CC1	0	2	67*	0	9	8
CCCC(=O)Nc1cccc(NC(=O)CSc2nnc(-c3cccs3)n2CC)c1	-1	3	21	1	·	·
O=C1C(N2CCCCC2)=C(N2CCCCC2)C(=O)c2ccccc21	-3	-2	-7	-1	·	·
COc1cc(OC)cc(-n2nc(C(=O)N3CCCCCC3)c3ccccc3c2=O)c1	1	-3	0	0	·	·
Cc1ccc(CSc2nnc(-c3ccncc3)n2CCCN(C)C)cc1	0	8	72*	0	7	5
COc1cccc(OC)c1OCCN(C)C	-1	5	59*	0	22	-7
CCCCC[C@H](O)/C=C/[C@H]1C(=O)C[C@H](O)[C@@H]1C/C=C\CCCCC(=O)NCCCCCNC(=O)CCCC[C@@H]1SC[C@@H]2NC(=O)N[C@@H]21	-1	·	124*	·	123*	101*
CCOC(=O)c1c(N)n(C(C)CO)c2nc3ccccc3nc12 (stereo not drawn)	0	14	53*	0	14	15
O=C(NC(=O)c1ccc2ccccc2c1)Nc1ccccc1Cl	-2	0	16	0	·	·
CCOC(=O)N1CCC(n2c(SCC(=O)N(CC)CC)nc3ccsc3c2=O)CC1	0	1	-14	0	·	·
COc1cccc(CN2CCNC(=O)C2CC(=O)NCc2ccccc2C)c1 (stereo not drawn)	3	2	-3	0	·	·
CC(=O)CCc1ccc(OCCCN2CCN(Cc3ccccc3)CC2)cc1	0	1	59*	0	9	6
O=C(CCc1cnccn1)N1CCCC(CNC(=O)C2(c3ccc(Cl)cc3)CC2)C1 (stereo not drawn)	0	-18	0	0	·	·
O=c1cc(CSc2nnnn2-c2ccc(O)cc2)nc2sc3ccccc3n12	0	8	15	0	·	·
COC(=O)Nc1nc2ccc(S(=O)c3ccccc3)cc2[nH]1 (stereo not drawn)	1	·	8	0	·	·
CCOC(=O)C1=C(C)N=c2s/c(=C/c3ccc(Cl)cc3Cl)c(=O)n2C1c1ccc(C)cc1 (stereo not drawn)	1	4	63*	0	-11	-11
COc1cccc(CN2CCN(S(=O)(=O)c3ccccc3[N+](=O)[O-])CC2)c1OC	1	-18	53*	0	23	21
O=C1CCCN1CCn1cnc2c(NCc3nc4ccccc4[nH]3)nc(Nc3ccccc3)nc21	-1	10	52*	0	1	8
O=C(c1ccccc1[N+](=O)[O-])n1cnc2ccccc21	1	4	56*	0	-3	12
C=C(C)CNC(=S)Nc1ccccc1	4	-11	77*!	0	-8	-8
O=C(NC(=S)NCc1cccnc1)c1cc2ccccc2o1	-1	-6	12	0	·	·
Cn1ccc2cc(-c3cc(NCc4cccc(C(F)(F)F)c4)nc(N)n3)ccc21	2	-1	5	0	·	·
Cc1ccc(C)c(NCC(O)CN2c3ccccc3Sc3ccccc32)c1 (stereo not drawn)	0	6	73*	0	1	3

Source: PubChem BioAssay (The Scripps Research Institute Molecular Screening Center)
